# Assay results taken from PubChem BioAssay (EPA / NIEHS).
# Several values for one entry are separate records, joined by “and”; a condition that tells them apart may be missing. Identical values can stand only once. The source holds several records for some structures; these can differ, active in one and inactive in another. Activity calls are given as the source filed them. The calls were made as follows: active = hit-call score of the fitted dose curve at least 0.9, where 1 is the maximum; inactive = score below 0.9.
# How the values were obtained:
# [1] = read-out: Macrophage colony-stimulating factor (MCSF), CSF1 (gene 1435); assay: BSK_IMphg_MCSF: BioMAP Diversity Plus: IMphg Assay for Macrophage colony-stimulating factor (MCSF) Biomarker Activity (AID 2284293); settings: primary human endothelial cells with macrophages
# How it was run: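 Co-culture of human venular endothelial cells and macrophages, 24 hours of chemical exposure. M-CSF quantified by ELISA, with parallel SRB total-protein staining for cytotoxicity; activity fitted relative to DMSO.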
# [2] = read-out: Interleukin-10 (IL10), IL10 (gene 3586); assay: BSK_IMphg_IL10: BioMAP Diversity Plus: IMphg Assay for Interleukin-10 (IL10) Biomarker Activity (AID 2284294); settings: primary human endothelial cells with macrophages
# How it was run: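 Human venular endothelial cells cocultured with macrophages, dosed 24 h; IL-10 measured by ELISA, activity relative to DMSO. Cytotoxicity assessed in parallel cultures by sulforhodamine B total-protein staining.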
# [3] = BSK_IMphg_SRB.Mphg: Macrophage Viability Assessment in the BioMAP Diversity Plus: IMphg Assay (AID 2284295); settings: primary human endothelial cells with macrophages
# How it was run: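 Venular endothelial cells co-cultured with macrophages, read 24 h after dosing. Total protein measured by 0.1% SRB staining after 10% TCA fixation, absorbance at 560 nm. Fitted in positive direction against DMSO baseline.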
# [4] = read-out: Thrombomodulin, THBD (gene 7056); assay: BSK_LPS_Thrombomodulin: BioMAP Diversity Plus: LPS Assay for Thrombomodulin Biomarker Activity (AID 2284296); settings: primary human HUVEC with PBMC
# How it was run: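 Human umbilical vein endothelial cells co-cultured with PBMC and stimulated with LPS; cell-surface thrombomodulin measured by ELISA 24 hours after compound. Gain or loss versus DMSO; cytotoxicity checked by SRB staining in parallel cultures.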
# [5] = IUF_NPC2c_oligodendrocyte_migration_120hr: Leibniz Research Institute for Environmental Medicine (IUF) 120-hour Neural Progenitor Cell Migration Assay for Oligodendrocyte Migration (NPC2c) (AID 2284297)
# How it was run: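 Read-out is the mean distance of O4-positive oligodendrocytes from the sphere core edge at 120 h, normalized to radial glia migration and fitted in the gain direction against DMSO. Spheres of primary human neural progenitors differentiated on laminin under continuous compound exposure.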
# [6] = IUF_NPC2a_radial_glia_migration_120hr: Leibniz Research Institute for Environmental Medicine (IUF) 120-hour Neural Progenitor Cell Migration Assay for Radial Glia Migration (NPC2a) (AID 2284298)
# How it was run: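 Readout: distance in um from sphere core edge to migration-area edge, derived from Hoechst nuclei density with a threshold-defined polynomial boundary. Spheres: hNPC, GW 16-19, 0.3 mm, on PDL/laminin; exposure 5 days; DMSO is baseline.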
# [7] = IUF_NPC2a_radial_glia_migration_72hr: Leibniz Research Institute for Environmental Medicine (IUF) 72-hour Neural Progenitor Cell Migration Assay for Radial Glia Migration (NPC2a) (AID 2284299)
# How it was run: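 Primary hNPC spheres, fetal brain GW 16-19, on PDL/laminin; DMEM/F12 3:1 + 1% N2. Compound dosed day 0, 7 conc. + SC, half-medium refresh day 3. 72 h brightfield, migration distance core-to-front (um), 4 directions averaged.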
# [8] = IUF_NPC2b_neuronal_migration_120hr: Leibniz Research Institute for Environmental Medicine (IUF) 120-hour Neural Progenitor Cell Migration Assay for Neuron Migration (NPC2b) (AID 2284300)
# How it was run: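 Read-out is mean distance from sphere edge to each TUBB3-positive neuron at 120 h, expressed relative to radial glia migration distance and to DMSO baseline. Single 0.3 mm human NPC spheres differentiated on laminin under continuous compound exposure.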
# [9] = IUF_NPC3_neuronal_differentiation_120hr: Leibniz Research Institute for Environmental Medicine (IUF) 120-hour Neuronal Differentiation Assay (NPC3) (AID 2284301)
# How it was run: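 Single 0.3 mm neurospheres from human fetal cortex were plated in differentiation medium containing test compound. Medium was half-replaced on day 3. After 120 h cells were fixed, immunostained and imaged, and neuronal fraction was scored against DMSO control.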
# [10] = IUF_NPC4_neurite_length_120hr: Leibniz Research Institute for Environmental Medicine (IUF) 120-hour Neuronal Morphology Assay for Neurite Length (NPC4) (AID 2284302)
# How it was run: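 Read-out is mean neurite length in µm of TUBB3-positive neurons, skeletonized from high-content fluorescence images after 120 h. Single 0.3 mm primary human neural progenitor spheres differentiated on poly-D-lysine/laminin under continuous compound exposure; DMSO was baseline.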
smiles,measurement,setting,value
O=C(O)C(F)(OC(F)(F)C(F)(OC(F)(F)C(F)(OC(F)(F)C(F)(F)C(F)(F)F)C(F)(F)F)C(F)(F)F)C(F)(F)F (centres undefined),outcome,[1],inactive
same,outcome,[2],inactive
same,outcome,[3],inactive
same,outcome,[4],inactive
OCCCC(F)(F)C(F)(F)C(F)(F)F,outcome,[1],inactive
same,outcome,[2],inactive
same,outcome,[3],inactive
same,outcome,[4],inactive
O=C(O)C(F)(F)C(F)(F)C(F)(F)C(F)(F)C(F)(F)C(F)(F)C(F)(F)C(F)(F)Cl,outcome,[1],inactive
same,AC50,[2],45.8 µM (active) and 45.3 µM (active)
same,AC50,[3],44.4 µM (active)
same,outcome,[3],inactive
C=CC(F)(F)C(F)(F)C(F)(F)C(F)(F)C(F)(F)C(F)(F)C(F)(F)C(F)(F)F,outcome,[1],inactive
same,outcome,[2],inactive
same,outcome,[3],inactive
same,outcome,[4],inactive
O=S(=O)(OCC(F)F)C(F)(F)F,outcome,[1],inactive
same,outcome,[2],inactive
same,AC50,[3],0.221 µM (active)
same,outcome,[3],inactive
CCCCCCCCC(F)(F)C(F)(F)C(F)(F)C(F)(F)C(F)(F)C(F)(F)F,outcome,[1],inactive
same,outcome,[2],inactive
same,outcome,[3],inactive
same,outcome,[4],inactive
O=C(O)C(F)(F)C(F)(F)C(F)(F)C(F)(F)C(F)(F)C(F)(F)C(F)(F)C(F)(F)C(F)(F)C(F)(F)C(F)(F)C(F)(F)F,outcome,[1],inactive
same,outcome,[2],inactive
same,outcome,[3],inactive
same,outcome,[4],inactive
O=C(O)C=C(C(F)(F)F)C(F)(F)F,outcome,[1],inactive
same,AC50,[2],12.8 µM (active) and 11.3 µM (active)
same,outcome,[3],inactive
OC[C@@H](O)[C@@H](O)[C@H](O)[C@@H](O)CO,outcome,[5],inactive
same,outcome,[6],inactive
same,outcome,[7],inactive
same,outcome,[8],inactive
same,outcome,[9],inactive
same,outcome,[10],inactive
CCCCC(CC)COP(=O)(O)OCC(CC)CCCC (centres undefined),outcome,[4],inactive
O=C(O)C(F)(F)C(F)(F)OC(F)(F)F,outcome,[1],inactive
same,outcome,[2],inactive
same,outcome,[3],inactive
CC(CCl)OP(=O)(OC(C)CCl)OC(C)CCl (centres undefined),outcome,[5],inactive
same,outcome,[6],inactive
same,outcome,[7],inactive
same,outcome,[8],inactive
same,outcome,[9],inactive
same,outcome,[10],inactive
OCC(F)(F)C(F)(F)C(F)(F)C(F)(F)C(F)(F)C(F)(F)F,outcome,[1],inactive
same,outcome,[2],inactive
same,AC50,[3],21.6 µM (active)
same,outcome,[3],inactive
same,outcome,[4],inactive
OCC(F)(F)C(F)(F)C(F)(F)C(F)F,outcome,[1],inactive
same,outcome,[2],inactive
same,outcome,[3],inactive
CC(C)(C)C(=O)CC(=O)C(F)(F)C(F)(F)C(F)(F)F,outcome,[1],inactive
same,outcome,[2],inactive
same,outcome,[3],inactive
Cc1ccc(S(=O)(=O)OCC(F)(F)C(F)(F)C(F)(F)C(F)(F)C(F)(F)C(F)F)cc1,outcome,[1],inactive
same,outcome,[2],inactive
same,outcome,[3],inactive
NC(=O)C(F)(F)C(F)(F)C(F)(F)C(F)(F)F,outcome,[1],inactive
same,outcome,[2],inactive
same,outcome,[3],inactive
same,outcome,[4],inactive
C=CC(=O)OCC(F)(F)C(F)(F)C(F)(F)C(F)(F)COC(=O)C=C,outcome,[1],inactive
same,AC50,[2],24.4 µM (active) and 33.7 µM (active)
same,AC50,[3],21.5 µM (active) and 51.8 µM (active)
same,AC50,[4],51.4 µM (active)
same,outcome,[4],inactive
FC(F)(Br)C(F)(F)C(F)(F)C(F)(F)C(F)(F)C(F)(F)Br,outcome,[1],inactive
same,outcome,[2],inactive
same,outcome,[3],inactive
OCC(F)(F)C(F)(F)C(F)(F)C(F)(F)C(F)(F)C(F)F,outcome,[1],inactive
same,outcome,[2],inactive
same,AC50,[3],0.596 µM (active)
same,outcome,[3],inactive
FC(F)(F)C(F)(F)C(F)(F)C(F)(F)C(F)(F)C(F)(F)C(F)(F)C(F)(F)CCS,outcome,[1],inactive
same,outcome,[2],inactive
same,outcome,[3],inactive
O=C(O)C(F)(F)C(F)(F)C(F)(F)F,outcome,[1],inactive
same,outcome,[2],inactive
same,outcome,[3],inactive
same,outcome,[4],inactive
C=CC(=O)OCC(F)(F)C(F)(F)C(F)(F)C(F)(F)C(F)(F)C(F)(F)C(F)(F)F,outcome,[1],inactive
same,outcome,[2],inactive
same,outcome,[3],inactive
same,outcome,[4],inactive
FC(F)(F)C(F)(F)C(F)(F)C(F)(F)C(F)(F)C(F)(F)C(F)(F)Br,outcome,[1],inactive
same,outcome,[2],inactive
same,outcome,[3],inactive
same,outcome,[4],inactive
C=C(C)C(=O)OCCC(F)(F)C(F)(F)C(F)(F)C(F)(F)C(F)(C(F)(F)F)C(F)(F)F,outcome,[1],inactive
same,outcome,[2],inactive
same,outcome,[3],inactive
same,outcome,[4],inactive
C=C(C)C(=O)OCC(F)(F)C(F)(F)C(F)(F)F,outcome,[1],inactive
same,outcome,[2],inactive
same,outcome,[3],inactive
same,outcome,[4],inactive
FC1CC(F)(F)C(F)(F)C1(F)F (centres undefined),outcome,[1],inactive
same,outcome,[2],inactive
same,outcome,[3],inactive
same,outcome,[4],inactive
